Assay results reported in PubChem BioAssay AID1159580 (chemical genetic matrix, 2015).
Out of some 5,500 compounds screened, about 2,000 (36%) were called active. Roughly 18% stayed inconclusive and do not appear here. Cut-off read from the data, not from the text of the source: active = normalized growth mostly below about 0.91 (no sharp cut-off); inconclusive = no clear call, values can overlap the other calls; inactive = mostly above about 0.92. The list shows a part of the results.

Assay: chemical genetic growth profiling, strain panel (AID 1159580);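 note: tested at 20 µM; growth read once vehicle control cultures reached saturation at 30 °C; 1 = growth at the plate median or of vehicle wells; lower values mean less growth of the strain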
Details: growth OD

Measured: normalized growth

CCOc1nc2cccc(C(=O)OC(C)OC(=O)OC3CCCCC3)c2n1Cc1ccc(-c2ccccc2-c2nn[nH]n2)cc1 (configuration not stated)
active: S. cerevisiae deletion strains, locus YLR262C, strain YPT6 (second series), stronger effect = lower value 0.826
inactive: S. cerevisiae deletion strains, locus YJR075W, strain HOC1, stronger effect = lower value 0.989 | S. cerevisiae deletion strains, locus YKL009W, strain mrt4, stronger effect = lower value 1.1 | S. cerevisiae deletion strains, locus YKL068W, stronger effect = lower value 0.997 | S. cerevisiae deletion strains, locus YKL085W, strain MDH1 (second series), stronger effect = lower value 0.994 | S. cerevisiae deletion strains, locus YKL085W, strain MDH1, stronger effect = lower value 0.994 | S. cerevisiae deletion strains, locus YKL160W, strain elf1, stronger effect = lower value 1.02 | S. cerevisiae deletion strains, locus YKL190W, strain CNB1, stronger effect = lower value 0.999 | S. cerevisiae deletion strains, locus YKR001C, strain vps1, stronger effect = lower value 0.963 | S. cerevisiae deletion strains, locus YKR026C, strain gcn3, stronger effect = lower value 1.03 | S. cerevisiae deletion strains, locus YKR091W, strain srl3, stronger effect = lower value 1.02 | S. cerevisiae deletion strains, locus YLL001W, strain dnm1, stronger effect = lower value 1.03 | S. cerevisiae deletion strains, locus YLL026W, stronger effect = lower value 1.01 | S. cerevisiae deletion strains, locus YLL041C, strain sdh2, stronger effect = lower value 1.01 | S. cerevisiae deletion strains, locus YLR027C, strain aat2, stronger effect = lower value 1.02 | S. cerevisiae deletion strains, locus YLR039C, strain RIC1, stronger effect = lower value 0.815 | S. cerevisiae deletion strains, locus YLR058C, strain SHM2, stronger effect = lower value 1.01 | S. cerevisiae deletion strains, locus YLR102C, strain apc9, stronger effect = lower value 0.998 | S. cerevisiae deletion strains, locus YLR113W, strain HOG1, stronger effect = lower value 1.03 | S. cerevisiae deletion strains, locus YLR221C, strain rsa3, stronger effect = lower value 1.01 | S. cerevisiae deletion strains, locus YLR258W, strain gsy2, stronger effect = lower value 1.02 | S. cerevisiae deletion strains, locus YLR262C, strain YPT6, stronger effect = lower value 0.797 | S. cerevisiae deletion strains, locus YLR268W, strain sec22, stronger effect = lower value 0.981 | S. cerevisiae deletion strains, locus YLR320W, strain mms22, stronger effect = lower value 0.999 | S. cerevisiae deletion strains, locus YLR330W, strain CHS5, stronger effect = lower value 1 | S. cerevisiae deletion strains, locus YLR342W, strain FKS1 (second series), stronger effect = lower value 0.862 | S. cerevisiae deletion strains, locus YLR342W, strain FKS1, stronger effect = lower value 1.02 | S. cerevisiae deletion strains, locus YLR357W, strain rsc2, stronger effect = lower value 1.07 | S. cerevisiae deletion strains, locus YLR370C, strain arc18, stronger effect = lower value 1.02 | S. cerevisiae deletion strains, locus YLR371W, strain rom2, stronger effect = lower value 0.997 | S. cerevisiae deletion strains, locus YLR384C, strain iki3, stronger effect = lower value 1.01 | S. cerevisiae deletion strains, locus YLR418C, strain cdc73, stronger effect = lower value 0.959 | S. cerevisiae deletion strains, locus YML016C, strain PPZ1, stronger effect = lower value 1.01 | S. cerevisiae deletion strains, locus YML032C, strain rad52, stronger effect = lower value 1 | S. cerevisiae deletion strains, locus YML120C, strain ndi1, stronger effect = lower value 1.04 | S. cerevisiae deletion strains, locus YML124C, strain tub3, stronger effect = lower value 1 | S. cerevisiae deletion strains, locus YMR058W, strain fet3, stronger effect = lower value 1.02 | S. cerevisiae deletion strains, locus YMR078C, strain ctf18, stronger effect = lower value 1.01 | S. cerevisiae deletion strains, locus YMR125W, strain sto1, stronger effect = lower value 1.06 | S. cerevisiae deletion strains, locus YMR129W, stronger effect = lower value 1.03 | S. cerevisiae deletion strains, locus YMR205C, strain PFK2, stronger effect = lower value 0.99 | S. cerevisiae deletion strains, locus YMR223W, strain ubp8, stronger effect = lower value 0.984 | S. cerevisiae deletion strains, locus YMR231W, strain pep5, stronger effect = lower value 1.02 | S. cerevisiae deletion strains, locus YMR263W, strain SAP30, stronger effect = lower value 1 | S. cerevisiae deletion strains, locus YMR307W, strain GAS1, stronger effect = lower value 0.734 | S. cerevisiae deletion strains, locus YNL067W, strain RPL9B, stronger effect = lower value 0.992 | S. cerevisiae deletion strains, locus YNL071W, strain lat1, stronger effect = lower value 1.02 | S. cerevisiae deletion strains, locus YNL128W, strain TEP1, stronger effect = lower value 0.995 | S. cerevisiae deletion strains, locus YNL153C, strain GIM3, stronger effect = lower value 1 | S. cerevisiae deletion strains, locus YNL183C, strain NPR1, stronger effect = lower value 0.968 | S. cerevisiae deletion strains, locus YNL209W, strain ssb2, stronger effect = lower value 1 | S. cerevisiae deletion strains, locus YNL233W, strain BNI4, stronger effect = lower value 0.999 | S. cerevisiae deletion strains, locus YNL248C, strain rpa49, stronger effect = lower value 1.02 | S. cerevisiae deletion strains, locus YNL250W, strain rad50, stronger effect = lower value 0.991 | S. cerevisiae deletion strains, locus YNL271C, strain bni1, stronger effect = lower value 1 | S. cerevisiae deletion strains, locus YNL298W, strain CLA4, stronger effect = lower value 1 | S. cerevisiae deletion strains, locus YNL307C, strain MCK1, stronger effect = lower value 0.995 | S. cerevisiae deletion strains, locus YNL322C, strain KRE1 (second series), stronger effect = lower value 1.03 | S. cerevisiae deletion strains, locus YNL322C, strain KRE1, stronger effect = lower value 1 | S. cerevisiae deletion strains, locus YNR049C, strain mso1, stronger effect = lower value 1.04 | S. cerevisiae deletion strains, locus YNR052C, strain pop2, stronger effect = lower value 1 | S. cerevisiae deletion strains, locus YOL006C, strain TOP1, stronger effect = lower value 0.763 | S. cerevisiae deletion strains, locus YOL012C, strain htz1 0.976 | S. cerevisiae deletion strains, locus YOL147C, strain pex11, stronger effect = lower value 1 | S. cerevisiae deletion strains, locus YOR001W, strain rrp6, stronger effect = lower value 1.02 | S. cerevisiae deletion strains, locus YOR061W, strain CKA2, stronger effect = lower value 1 | S. cerevisiae deletion strains, locus YOR069W, strain VPS5, stronger effect = lower value 1 | S. cerevisiae deletion strains, locus YOR070C, strain gyp1, stronger effect = lower value 1 | S. cerevisiae deletion strains, locus YOR080W, strain dia2, stronger effect = lower value 1.02 | S. cerevisiae deletion strains, locus YOR083W, strain WHI5, stronger effect = lower value 1.01 | S. cerevisiae deletion strains, locus YOR106W, strain vam3, stronger effect = lower value 0.983 | S. cerevisiae deletion strains, locus YOR136W, strain idh2, stronger effect = lower value 0.984 | S. cerevisiae deletion strains, locus YOR144C, strain elg1, stronger effect = lower value 0.993 | S. cerevisiae deletion strains, locus YOR184W, strain ser1, stronger effect = lower value 0.952 | S. cerevisiae deletion strains, locus YOR231W, strain MKK1, stronger effect = lower value 0.998 | S. cerevisiae deletion strains, locus YOR265W, strain rbl2, stronger effect = lower value 1.02 | S. cerevisiae deletion strains, locus YOR270C, strain vph1, stronger effect = lower value 1.04 | S. cerevisiae deletion strains, locus YOR290C, strain snf2, stronger effect = lower value 1.02 | S. cerevisiae deletion strains, locus YOR316C, strain cot1, stronger effect = lower value 0.996 | S. cerevisiae deletion strains, locus YPL051W, strain arl3, stronger effect = lower value 0.999 | S. cerevisiae deletion strains, locus YPL055C, strain LGE1, stronger effect = lower value 0.988 | S. cerevisiae deletion strains, locus YPL078C, strain atp4, stronger effect = lower value 1.05 | S. cerevisiae deletion strains, locus YPL106C, strain sse1, stronger effect = lower value 0.993 | S. cerevisiae deletion strains, locus YPL240C, strain hsp82, stronger effect = lower value 1.01 | S. cerevisiae deletion strains, locus YPL241C, strain CIN2, stronger effect = lower value 1 | S. cerevisiae deletion strains, locus YPL256C, strain CLN2, stronger effect = lower value 0.961 | S. cerevisiae deletion strains, locus YPR119W, strain clb2, stronger effect = lower value 0.992 | S. cerevisiae deletion strains, locus YPR141C, strain kar3, stronger effect = lower value 0.998 | S. cerevisiae deletion strains, locus YPR163C, strain tif3, stronger effect = lower value 0.99 | S. cerevisiae deletion strains, locus YPR167C, strain met16, stronger effect = lower value 1 | S. cerevisiae deletion strains, strain wtn01, stronger effect = lower value 0.989 | S. cerevisiae strains, strain wild type, stronger effect = lower value 0.997
